We go through 5 compounds from PubChem BioAssay.

The source made the active and inactive calls.

A short description of assay [1]: E. coli DRC41 culture turbidity changes, primary screen, E. coli filamentation inducer project, strain DRC41, OD650, 48 h (AID 1152).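 Further: E. coli MC1000 strain DRC41 lacking acrAB efflux pump and sulA.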 To be noted: E. coli DRC41 (acrAB sulA), higher = more signal, called active from +8 up or from −8 down.
The nature of assay [2]: small-molecule binders of probe aLefty1, primary screen, biochemical, small-molecule microarray, 635/667 nm fluorescence (AID 1153).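 Further: score merges spot fluorescence with signal-to-noise ratio from the scanned slide images.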 The following applies: higher = more signal.
The nature of assay [3]: PSAC antagonists in infected red cells, primary screen, cell-based, P. falciparum Indochina, OD700, 1 h (AID 1154). The following applies: P. falciparum Indochina infected RBC osmotic lysis, higher = more signal, called active from +8 up or from −8 down.
Assay [4] is described as follows: PSAC antagonists in infected red cells, primary screen, cell-based, P. falciparum Indochina, OD700, 2 h (AID 1155).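 Further: lysis reports solute entry through the parasite surface anion channel PSAC; channel blockers reduce lysis of infected cells.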 The following applies: P. falciparum Indochina infected erythrocytes, osmotic lysis OD700; higher = more signal, called active from +8 up or from −8 down.
The nature of assay [5]: osmotic lysis modulators in infected erythrocytes, primary screen, PSAC antagonist project, cell-based, P. falciparum Indochina, OD700, 3 h (AID 1156). To be noted: higher = more signal, called active from +8 up or from −8 down.
Assay [6] is described as follows: PSAC antagonists in infected red cells, primary screen, cell-based, P. falciparum Indochina, OD700, 18 h (AID 1157). To be noted: P. falciparum Indochina infected erythrocytes, osmotic lysis OD700, 18 h; higher = more signal, called active from +8 up or from −8 down.
Assay [7] in a line: modulators of S6 phosphorylation in cells, primary screen, cell-based, A549, cytoblot, luminescence, serum-stimulated (AID 1158).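 Further: serum-stimulated A549 lung adenocarcinoma cells; signal is phosphorylated S6 detected by cytoblot immunostaining with HRP secondary.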 The following applies: A549 phospho-S6 cytoblot, 5 h, higher = more signal.
For assay [8], the target named is NADPH oxidase 2 (Homo sapiens) (UniProt P04839). Briefly: NOX2-dependent H2O2 signal modulators, primary screen, NOX inhibitor project, cell-based, HEK293-NOX2, PMA-stimulated, Amplex Red fluorescence (AID 1159). Further: test concentration not given here. To be noted: 45 min, higher = more signal, called active from +8 up or from −8 down.
For assay [9], the target named is NADPH oxidase 4 (Homo sapiens) (UniProt Q9NPH5). The experiment in a line: NOX4-dependent H2O2 signal modulators, primary screen, NOX inhibitor project, cell-based, HEK293-NOX4, tetracycline-induced, Amplex Red fluorescence (AID 1160). To be noted: 45 min, higher = more signal, called active from +8 up or from −8 down.
For assay [10], the target named is NADPH oxidase 5 (Homo sapiens) (UniProt Q96PH1). Briefly: NOX5-dependent H2O2 signal modulators, primary screen, NOX inhibitor project, cell-based, HEK293-NOX5, Amplex Red fluorescence (AID 1161). The following applies: HEK293-NOX5, ionomycin, 45 min, higher = more signal.
A short description of assay [11]: A549 cell viability effects, profiling panel, calcein-AM fluorescence, 48 h, basal (AID 1162). Further: test concentration not given here. The following applies: higher = more signal.
A short description of assay [12]: adipocyte viability effects, profiling panel, cell-based, 3T3-L1 adipocytes, calcein-AM fluorescence, 48 h, basal (AID 1163). Further: test concentration not given here. To be noted: 3T3-L1 adipocytes viability, higher = more signal.
The nature of assay [13]: HepG2 cell viability effects, profiling panel, calcein-AM fluorescence, 48 h, basal (AID 1164). Further: test concentration not given here. The following applies: higher = more signal.
The nature of assay [14]: MM1S cell viability effects, profiling panel, calcein-AM fluorescence, 48 h, basal (AID 1165).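 Further: viability of MM1S multiple myeloma cells under basal unstimulated conditions; test concentration not given here.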 To be noted: higher = more signal.
Assay [15] in a line: basal RPMI8226 viability, no added stimulus, profiling panel, cell-based, calcein-AM fluorescence, 48 h, PK04 Diversity Set (AID 1166).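 Further: cells grown under basal conditions without added stimulus; test concentration not given here.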 The following applies: RPMI8226 myeloma viability, higher = more signal.
Assay [16] can be described thus: basal HepG2 mitochondrial membrane potential changes, profiling panel, cell-based, JC-1 fluorescence, 24 h, 100 nL compound (AID 1167). Further: test concentration not given here. To be noted: higher = more signal.
Assay [17] can be described thus: basal 3T3-L1 adipocyte mitochondrial potential changes, profiling panel, cell-based, JC-1 fluorescence, 3T3-L1 adipocytes, 24 h, 100 nL compound (AID 1168). Further: test concentration not given here. The following applies: JC-1 mitochondrial fluorescence, higher = more signal, called active from +8 up or from −8 down.
Assay [18] in a line: basal RPMI8226 mitochondrial membrane potential changes, profiling panel, cell-based, JC-1 fluorescence, 24 h, 100 nL compound (AID 1169). Further: test concentration not given here. The following applies: RPMI8226 myeloma, JC-1 mitochondrial potential fluorescence, higher = more signal.
Assay [19] in a line: basal MM1S mitochondrial membrane potential changes, profiling panel, cell-based, JC-1 fluorescence, 24 h, 100 nL compound (AID 1170). Further: test concentration not given here. To be noted: higher = more signal.
Assay [20] is described as follows: A549 lung cancer cell viability effects, profiling panel, resazurin fluorescence, 24 h, PK04 Diversity Set (AID 1171). Further: test concentration not given here. The following applies: higher = more signal, called active from +8 up or from −8 down.

NADPH oxidase 2 (Homo sapiens), sequence (P04839 whole entry, looked up): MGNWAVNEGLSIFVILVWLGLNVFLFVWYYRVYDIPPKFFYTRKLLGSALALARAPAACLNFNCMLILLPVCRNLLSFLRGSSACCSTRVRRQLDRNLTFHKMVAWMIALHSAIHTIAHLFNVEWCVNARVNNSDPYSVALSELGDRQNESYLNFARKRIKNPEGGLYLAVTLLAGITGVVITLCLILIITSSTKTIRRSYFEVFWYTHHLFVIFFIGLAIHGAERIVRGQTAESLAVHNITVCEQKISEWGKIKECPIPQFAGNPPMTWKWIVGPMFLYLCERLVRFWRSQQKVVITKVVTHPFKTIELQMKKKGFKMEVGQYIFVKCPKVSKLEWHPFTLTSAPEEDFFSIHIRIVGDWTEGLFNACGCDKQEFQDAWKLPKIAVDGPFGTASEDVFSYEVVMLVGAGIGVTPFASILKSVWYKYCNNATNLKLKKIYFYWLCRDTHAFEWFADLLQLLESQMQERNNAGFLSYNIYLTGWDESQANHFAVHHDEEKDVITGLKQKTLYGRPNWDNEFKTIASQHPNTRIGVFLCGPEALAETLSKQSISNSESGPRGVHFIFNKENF
NADPH oxidase 5 (Homo sapiens), sequence (Q96PH1 whole entry, looked up): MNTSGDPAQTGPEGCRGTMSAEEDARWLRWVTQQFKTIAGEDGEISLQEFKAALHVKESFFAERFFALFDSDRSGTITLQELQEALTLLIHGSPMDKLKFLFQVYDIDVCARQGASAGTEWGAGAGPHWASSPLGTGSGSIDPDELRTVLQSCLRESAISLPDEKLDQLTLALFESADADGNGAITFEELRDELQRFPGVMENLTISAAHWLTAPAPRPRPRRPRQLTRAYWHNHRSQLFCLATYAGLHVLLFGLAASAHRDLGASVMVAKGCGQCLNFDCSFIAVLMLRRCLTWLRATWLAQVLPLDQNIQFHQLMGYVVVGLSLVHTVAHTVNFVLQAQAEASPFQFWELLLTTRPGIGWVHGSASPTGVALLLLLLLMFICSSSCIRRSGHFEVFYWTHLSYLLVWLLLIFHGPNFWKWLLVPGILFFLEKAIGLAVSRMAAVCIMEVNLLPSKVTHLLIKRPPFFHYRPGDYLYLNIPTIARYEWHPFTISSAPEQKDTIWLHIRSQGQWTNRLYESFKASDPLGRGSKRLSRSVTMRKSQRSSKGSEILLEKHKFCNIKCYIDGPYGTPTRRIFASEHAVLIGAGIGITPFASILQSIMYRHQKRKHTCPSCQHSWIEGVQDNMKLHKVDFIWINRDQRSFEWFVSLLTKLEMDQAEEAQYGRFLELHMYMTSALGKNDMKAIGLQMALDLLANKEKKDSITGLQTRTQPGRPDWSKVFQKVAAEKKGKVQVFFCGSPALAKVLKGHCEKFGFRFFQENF
NADPH oxidase 4 (Homo sapiens), sequence (Q9NPH5 whole entry, looked up): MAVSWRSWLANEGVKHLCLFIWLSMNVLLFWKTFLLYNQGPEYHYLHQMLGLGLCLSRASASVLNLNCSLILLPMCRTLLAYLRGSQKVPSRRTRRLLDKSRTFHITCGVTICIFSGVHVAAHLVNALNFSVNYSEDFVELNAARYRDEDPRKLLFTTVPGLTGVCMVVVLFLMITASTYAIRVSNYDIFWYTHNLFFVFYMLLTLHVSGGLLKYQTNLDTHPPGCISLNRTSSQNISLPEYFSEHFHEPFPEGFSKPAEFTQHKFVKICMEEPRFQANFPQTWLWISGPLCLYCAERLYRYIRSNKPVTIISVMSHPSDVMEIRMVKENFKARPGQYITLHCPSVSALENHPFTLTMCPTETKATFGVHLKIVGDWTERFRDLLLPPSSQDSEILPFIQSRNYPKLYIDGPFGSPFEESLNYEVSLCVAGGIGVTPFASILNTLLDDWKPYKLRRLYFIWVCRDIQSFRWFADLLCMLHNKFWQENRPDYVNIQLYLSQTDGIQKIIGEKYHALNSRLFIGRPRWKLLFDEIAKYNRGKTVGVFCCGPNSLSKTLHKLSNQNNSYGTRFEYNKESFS

Consider `O=C1OCCC=C1C(O)CCc1ccccc1` (stereo not given), for which the z-score is -0.27 (inactive) in [1]; 0.512 (inactive) in assay [3]; -0.57 (inactive) in assay [4]; -0.177 (inactive) in [5]; -0.193 (inactive) in [6]; -0.136 in assay [7]. Also, the z-score in assay [8] is -0.428 (inactive); in assay [9], 0.0181 (inactive); in assay [10] it was 0.111; in [11], 0.0955; in assay [12], -0.831; in assay [13], -0.354. The z-score in [14] was -0.575; in assay [15] it was 0.146; in [16], -0.895; in [17], -0.54 (inactive); in [18], 0.0715; in assay [19], -0.517. In assay [20], the z-score was -0.0147 (inactive). This compound also gave a composite z-score in assay [2] of -0.057.
For the compound `CC(C)CON=C1C[C@@H](O)[C@@H](O)[C@@H]2[C@@H]3C(=O)N(C4CCCCC4)C(=O)[C@@H]3CC[C@H]12`, the z-score in assay [1] is 0.539 (inactive); in assay [3], -0.172 (inactive); in assay [4], 0.193 (inactive); in assay [5] it was 0.168 (inactive); in [6] it was 0.0575 (inactive); in assay [7], -0.545. The z-score in assay [8] was -0.671 (inactive); in assay [9] it was -0.118 (inactive); in [10] it was -0.246; in assay [11], 0.325; in [12], 0.274; in assay [13], 0.232. Besides, the z-score in assay [14] was 0.768; in assay [15], -0.909; in [16], -0.357; in assay [17] it was 0.0297 (inactive); in assay [18] it was 0.0139; in [19], -0.0788. Further, the z-score in [20] was -0.318 (inactive). The composite z-score in assay [2] was -0.101.
In the case of `CCOC(=O)NN=C1C[C@@H](O)[C@@H](O)[C@@H]2[C@@H]3C(=O)N(Cc4ccc5c(c4)OCO5)C(=O)[C@@H]3CC[C@H]12`, the z-score in [1] is 0.245 (inactive); in [3] it was 5.49 (inactive); in assay [4], 0.756 (inactive); in [5], 0.41 (inactive); in assay [6], 0.476 (inactive); in assay [7], -0.4. Moreover, the z-score is -3.49 (inactive) in [8]; -0.0101 (inactive) in assay [9]; -0.598 in assay [10]; -0.257 in assay [11]; -0.132 in assay [12]; 0.473 in assay [13]. Further, the z-score in assay [14] was 0.457; in [15], -0.0903; in assay [16], -0.268; in assay [17], -0.754 (inactive); in assay [18], 0.386; in [19], -1.34. Besides, the z-score in assay [20] was -0.027 (inactive). Moreover, the composite z-score in assay [2] was -0.239.
As for `O=C(C=Cc1ccc2c(c1)OCO2)c1ccc(F)cc1`, the z-score in [1] was -0.394 (inactive); in [3], 20.7 (active); in assay [4], 3.22 (inactive); in assay [5], -0.0309 (inactive); in assay [6] it was 0.47 (inactive); in assay [7], -0.41. The z-score was 1.75 (inactive) in assay [8]; -2 (inactive) in assay [9]; -1.56 in assay [10]; -0.182 in assay [11]; 0.867 in assay [12]; -0.358 in [13]. Besides, the z-score in [14] is -3.26; in assay [15], -3.41; in assay [16] it was -0.698; in [17], -0.211 (inactive); in [18], -0.811; in [19], -0.286. In addition, the z-score in assay [20] is 0.275 (inactive). Moreover, the composite z-score in assay [2] was found to be 0.0685.
On to `O=C1C[C@@H](O)[C@@H](O)[C@@H]2[C@@H]3C(=O)N(c4cccc(Oc5ccccc5)c4)C(=O)[C@@H]3CC[C@H]12`, for which the z-score is -0.367 (inactive) in [1]; 0.429 (inactive) in assay [3]; 0.0618 (inactive) in assay [4]; -0.195 (inactive) in assay [5]; -0.0653 (inactive) in assay [6]; -0.875 in assay [7]. The z-score was -0.0166 (inactive) in assay [8]; 0.6 (inactive) in [9]; 0.124 in assay [10]; -0.0402 in assay [11]; -0.231 in assay [12]; 0.0658 in [13]. Besides, the z-score in [14] is 0.258; in assay [15], -0.0527; in [16], -0.101; in [17], -1.02 (inactive); in [18] it was -0.308; in assay [19], 0.258. For the same compound, in assay [20], the z-score is 0.16 (inactive). The compound also displayed a composite z-score in assay [2] of 0.0446.
